Where “and” joins values, the source holds several entries; their conditions need not be identical. Equal values may be shown once. Inconclusive results are not listed. A call without a number means that no potency is given here. More than one record can exist for a structure, and the calls need not agree. Calls of active or inactive are those of the source. Unless noted, calls follow the shape of the full dose curve.

The first assay in a line: qHTS assay for small molecule agonists of the antioxidant response element (ARE) signaling pathway (AID 743202; active = well fitted activation curve with a large enough effect in the signal ratio in the repeat runs, not every such curve was filed as active; the % refers to the signal ratio). Particulars: HepG2 ARE-bla reporter, beta-lactamase FRET, 16 h; series mostly up to 73.3 µM. A digest of the protocol:
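After 16 hours of compound treatment at 37 C, HepG2 cells with a stably integrated ARE-driven beta-lactamase reporter were loaded 2 hours at room temperature with LiveBLAzer B/G FRET substrate and fluorescence intensity measured.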
In general terms: Quantitative high-throughput screening tests each substance at several concentrations.
As for `Nc1cccc2ccccc12`, the Potency result is “inactive”.
On the same count and under the same terms, in the case of `c1ccc2c(c1)-c1cccc3cccc-2c13` it was “inactive”; in that of `CCC1(CCC(C)C)C(=O)NC(=O)NC1=O`, “inactive”; in that of `O=C1NC(=O)C(=O)C(=O)N1`, “inactive”.
Same read-out and setting: in the case of `CN1CC[C@]23c4c5ccc(O)c4O[C@H]2[C@@H](O)C=C[C@H]3[C@H]1C5` it was “inactive”; in that of `COc1ccc(C(=O)c2c(C)n(CCN3CCOCC3)c3ccccc23)cc1`, “inactive”.
For the molecule `CCC1(C2=NCCN2)Cc2ccccc2O1` (stereo unspecified), the Potency result is “inactive”.
Same read-out and setting: in the case of `O=C(O)C(Cl)(Cl)Br` it was “inactive”.
Same read-out and setting: in the case of `CCC1CCC(=O)O1` (stereo unspecified) it was “inactive”; in that of `O=C(O)C(O)C(O)C(=O)O` (stereo unspecified), “inactive”; in that of `C=CCc1ccc(OC(=O)Cc2ccccc2)c(OC)c1`, “inactive”.
Still for that read-out and setting: in the case of `Cc1ncc(C[n+]2csc(CCO)c2C)c(N)n1` it was “inactive”; in that of `O=C(O)CCCOc1ccc(Cl)cc1Cl`, “inactive”; in that of `CC(C)(C)OOC(C)(C)CCC(C)(C)OOC(C)(C)C`, “inactive”.
Turning to `CC(C)[C@@H](C(=O)O[C@@H](C#N)c1cccc(Oc2ccccc2)c1)c1ccc(Cl)cc1`, the Potency result is “inactive”.

Another assay can be described thus: qHTS assay for small molecule agonists of the antioxidant response element (ARE) signaling pathway - cell viability counter screen (AID 743203). Also: nearly all actives have a fitted effect of over 55% in size. Also: potency is read from the fitted curve at half-maximal effect. The note with it: ARE-bla HepG2 viability, CellTiter-Glo luminescence, 16 h; series mostly up to 73.3 µM. A digest of the protocol: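 Luminescence read-out (CellTiter-Glo, 30 min at room temperature) measured cell viability in the same wells as the ARE beta-lactamase reporter. HepG2 ARE-bla cells were treated with compounds for 16 hrs at 37C/5% CO2.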
Regarding `O=C(Cl)OCCOCCOC(=O)Cl`, the Potency entry is “inactive”.
For `Nc1cccc2ccccc12`, the Potency entry is “inactive”.
The same measure, in the same setting: in the case of `c1ccc2c(c1)-c1cccc3cccc-2c13` it was “inactive”; in that of `CCC1(CCC(C)C)C(=O)NC(=O)NC1=O`, “inactive”; in that of `O=C1NC(=O)C(=O)C(=O)N1`, “inactive”.
The same measure, in the same setting: in the case of `Clc1ccc(Cl)c(Cl)c1` it was “inactive”; in that of `[Cl-].[Cl-].[Hg+2]`, 19.2 µM (active) and 12.2 µM (active).
For `CN1CC[C@]23c4c5ccc(O)c4O[C@H]2[C@@H](O)C=C[C@H]3[C@H]1C5`, the Potency entry was “inactive”.
In the case of `COc1ccc(C(=O)c2c(C)n(CCN3CCOCC3)c3ccccc23)cc1`, the Potency result was “inactive”.
As to `O=C1c2ccccc2C(=O)N1SC(Cl)(Cl)Cl`, the Potency is 60.3 µM (active) and 13.7 µM (active).
Still for that read-out and setting: in the case of `O=C(O)c1cc(I)cc(I)c1I` it was “inactive”.
Consider `CCCCNC(=O)OCC#CI`, for which the Potency was 21.7 µM (active).
In the case of `CCC1(C2=NCCN2)Cc2ccccc2O1` (stereo unspecified), the Potency entry is “inactive”.
With `O=C(O)C(Cl)(Cl)Br`, the Potency result is “inactive”.
On the same count and under the same terms, in the case of `CCC1CCC(=O)O1` (stereo unspecified) it was “inactive”; in that of `C[CH2][Hg][S]c1ccccc1C(=O)O`, 1.72 µM (active) and 5.96 µM (active); in that of `CCCCCCCCn1sccc1=O`, 21.7 µM (active) and 25.5 µM (active).
The same measure, in the same setting: in the case of `CC1(C)[C@H](C(=O)O[C@H](C#N)c2cccc(Oc3ccccc3)c2)[C@@H]1C=C(Br)Br` it was “inactive”.
Consider `CCCCCCCCCCCCN=C(N)N`, for which the viability change, negative = cytotoxic was -8.9% [at 3.74 µM] (inactive).
Regarding `CCCCCCCCP(=O)(O)O`, the Potency result is “inactive”.
The same measure, in the same setting: in the case of `CN1C[C@H](C(=O)N[C@]2(C)O[C@@]3(O)[C@@H]4CCCN4C(=O)[C@H](Cc4ccccc4)N3C2=O)C=C2c3cccc4[nH]cc(c34)C[C@H]21` it was “inactive”.
Still for that read-out and setting: in the case of `CNC(=O)Oc1cccc(N=CN(C)C)c1` it was “inactive”.
Regarding `O=C(O)C(O)C(O)C(=O)O` (stereo unspecified), the Potency result is “inactive”.
As for `C=CCc1ccc(OC(=O)Cc2ccccc2)c(OC)c1`, the Potency result was “inactive”.
On the same count and under the same terms, in the case of `Cc1ncc(C[n+]2csc(CCO)c2C)c(N)n1` it was “inactive”; in that of `O=C1CC[C@@]2(O)[C@H]3Cc4ccc(O)c5c4[C@@]2(CCN3CC2CC2)[C@H]1O5`, “inactive”.
For `C[C@]12CC[C@H]3[C@@H](CCC4=CC(=O)CC[C@@H]43)[C@@H]1CC[C@@H]2OC(=O)CCc1ccccc1`, the Potency result is “inactive”.
On to `O=C(O)COc1cc(Cl)c(Cl)cc1Cl`, for which the Potency result is “inactive”.
As for `CN(C)C(=O)Nc1cccc(OC(=O)NC(C)(C)C)c1`, the Potency result is “inactive”.
Turning to `O=[N+]([O-])/C=C/c1ccccc1`, the Potency is 22 µM (active) and 15.4 µM (active).
`CC(C)(C)CC(C)(C)c1ccc(O)cc1`: the Potency is 30.6 µM (active) and inactive.
In the case of `Nc1ccccc1C(=O)OCCc1ccccc1`, the Potency result was “inactive”.
`CC(C)CCCCCCCOC(=O)c1ccccc1C(=O)OCCCCCCCC(C)C`: the Potency entry is “inactive”.
Take `O=C(O)CCCOc1ccc(Cl)cc1Cl`: the Potency result was “inactive and 27.8 µM (active)”.
The same measure, in the same setting: in the case of `COC1=CC(=O)O[C@@H](/C=C/c2ccc3c(c2)OCO3)C1` it was “inactive”; in that of `CC(C)(C)OOC(C)(C)CCC(C)(C)OOC(C)(C)C`, “inactive”; in that of `CC(C)[C@@H](C(=O)O[C@@H](C#N)c1cccc(Oc2ccccc2)c1)c1ccc(Cl)cc1`, “inactive”.
On to `C[C@@H]1C[C@@H]([C@H](O)CC2CC(=O)NC(=O)C2)C(=O)[C@@H](C)C1`, for which the Potency entry is “inactive”.

A short description of a further assay: qHTS assay for small molecule activators of the heat shock response signaling pathway - cell viability counter screen (AID 743209; active = well fitted cell-killing curve with a large enough effect in the repeat runs; also: nearly all actives have a fitted effect of over 50% in size; also: potency is read from the fitted curve at half-maximal effect). Particulars: HSE-bla HeLa viability, CellTiter-Glo luminescence, 5 h; series mostly up to 62.6 µM. A digest of the protocol: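 HSE-bla HeLa; 1500 cells/well; overnight 37 C, 5% CO2; compound 5 h 37 C; LiveBLAzer B/G substrate 2.5 h RT; CellTiter-Glo 30 min RT; luminescence.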
Turning to `O=C(Cl)OCCOCCOC(=O)Cl`, the Potency result was “inactive”.
On to `Nc1cccc2ccccc12`, for which the Potency result is “inactive”.
Take `c1ccc2c(c1)-c1cccc3cccc-2c13`: the Potency result was “inactive”.
Regarding `CCC1(CCC(C)C)C(=O)NC(=O)NC1=O`, the Potency entry is “inactive”.
`Clc1ccc(Cl)c(Cl)c1`: the Potency result was “inactive”.
The same measure, in the same setting: in the case of `[Cl-].[Cl-].[Hg+2]` it was 3.87 µM (active) and 30.9 µM (active); in that of `CN1CC[C@]23c4c5ccc(O)c4O[C@H]2[C@@H](O)C=C[C@H]3[C@H]1C5`, “inactive”; in that of `COc1ccc(C(=O)c2c(C)n(CCN3CCOCC3)c3ccccc23)cc1`, “inactive”.
For `O=C(O)c1cc(I)cc(I)c1I`, the Potency result was “inactive”.
With `CCCCNC(=O)OCC#CI`, the Potency result was “inactive”.
Regarding `CCC1(C2=NCCN2)Cc2ccccc2O1` (stereo unspecified), the Potency result is “inactive”.
As to `O=C(O)C(Cl)(Cl)Br`, the Potency result is “inactive”.
On to `CCC1CCC(=O)O1` (stereo unspecified), for which the Potency entry was “inactive”.
Turning to `C[CH2][Hg][S]c1ccccc1C(=O)O`, the Potency is 19.5 µM (active) and 15 µM (active).
On to `CC1(C)[C@H](C(=O)O[C@H](C#N)c2cccc(Oc3ccccc3)c2)[C@@H]1C=C(Br)Br`, for which the Potency entry was “inactive”.
Consider `CCCCCCCCCCCCN=C(N)N`, for which the activity change, negative = cytotoxicity was -18.4% [at 2.7 µM] (inactive).
As to `CN1C[C@H](C(=O)N[C@]2(C)O[C@@]3(O)[C@@H]4CCCN4C(=O)[C@H](Cc4ccccc4)N3C2=O)C=C2c3cccc4[nH]cc(c34)C[C@H]21`, the Potency result is “inactive”.
Still for that read-out and setting: in the case of `CNC(=O)Oc1cccc(N=CN(C)C)c1` it was “inactive”; in that of `O=C(O)C(O)C(O)C(=O)O` (stereo unspecified), “inactive”.
Consider `C=CCc1ccc(OC(=O)Cc2ccccc2)c(OC)c1`, for which the Potency result was “inactive”.
For `Cc1ncc(C[n+]2csc(CCO)c2C)c(N)n1`, the Potency entry was “inactive”.
In the case of `O=C1CC[C@@]2(O)[C@H]3Cc4ccc(O)c5c4[C@@]2(CCN3CC2CC2)[C@H]1O5`, the Potency result is “inactive”.
`C[C@]12CC[C@H]3[C@@H](CCC4=CC(=O)CC[C@@H]43)[C@@H]1CC[C@@H]2OC(=O)CCc1ccccc1`: the Potency result was “inactive”.
For `CCCN(CCOc1c(Cl)cc(Cl)cc1Cl)C(=O)n1ccnc1`, the Potency entry is “inactive”.
On the same count and under the same terms, in the case of `CN(C)C(=O)Nc1cccc(OC(=O)NC(C)(C)C)c1` it was “inactive”; in that of `O=[N+]([O-])/C=C/c1ccccc1`, “inactive”; in that of `Nc1ccccc1C(=O)OCCc1ccccc1`, “inactive”.
On to `CC(C)CCCCCCCOC(=O)c1ccccc1C(=O)OCCCCCCCC(C)C`, for which the Potency result was “inactive”.
Regarding `O=C(O)CCCOc1ccc(Cl)cc1Cl`, the Potency result was “inactive”.
On the same count and under the same terms, in the case of `COC1=CC(=O)O[C@@H](/C=C/c2ccc3c(c2)OCO3)C1` it was “inactive”; in that of `CC(C)(C)OOC(C)(C)CCC(C)(C)OOC(C)(C)C`, “inactive”.
Regarding `CC(C)[C@@H](C(=O)O[C@@H](C#N)c1cccc(Oc2ccccc2)c1)c1ccc(Cl)cc1`, the Potency entry is “inactive”.
With `C[C@@H]1C[C@@H]([C@H](O)CC2CC(=O)NC(=O)C2)C(=O)[C@@H](C)C1`, the Potency entry was “inactive”.

The values are drawn from PubChem BioAssay (Tox21).
